Most compounds without a hit are left out; they make up all but 27% or so of the library.
CYP2C9 activ = increases human cytochrome P450 2C9 activity. P11712. recombinant CYP2C9, luciferin-H conversion, luminescence; active compounds read high; factor 1 = untreated enzyme, 0 = blocked. activation factor at 5 µM. 96,000 tested, 1.4% active;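 active means activation factor of 2 or more for CYP2C9 at a 5 µM dose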;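 further: 0 = sulfaphenazole-blocked wells and 1 = vehicle-only wells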
Target sequence (P11712 whole entry, looked up): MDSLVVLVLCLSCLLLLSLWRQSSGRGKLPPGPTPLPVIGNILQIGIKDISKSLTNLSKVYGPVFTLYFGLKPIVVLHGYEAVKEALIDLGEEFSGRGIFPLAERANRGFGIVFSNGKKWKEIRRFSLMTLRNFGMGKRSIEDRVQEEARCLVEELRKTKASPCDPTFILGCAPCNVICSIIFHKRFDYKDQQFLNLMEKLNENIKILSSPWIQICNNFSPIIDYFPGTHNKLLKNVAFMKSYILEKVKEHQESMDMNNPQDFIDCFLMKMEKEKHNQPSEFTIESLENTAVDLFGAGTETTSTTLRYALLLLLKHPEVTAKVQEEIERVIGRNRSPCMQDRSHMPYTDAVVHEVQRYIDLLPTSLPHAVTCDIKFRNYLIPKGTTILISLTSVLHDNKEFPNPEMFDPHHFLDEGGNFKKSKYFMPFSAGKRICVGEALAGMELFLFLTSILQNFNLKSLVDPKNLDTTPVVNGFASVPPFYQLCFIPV
CYP2C19 inh = human CYP2C19 inhibition. inhibition, % at 5 µM. P33261. CYP2C19 Supersomes, luciferin-H EGE luminescence, 30 min. 96,000 tested, 21% active;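 active means CYP2C19 inhibition above a set limit at 5 µM in the primary screen, cut at about 50% in these data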;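 further: plate controls were negative control wells for no effect and 2.5 mM tranylcypromine positive control for full effect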
EphB4 ephrin blk = blocks human EphB4 binding to ephrin-B2. EphB4 LBD / TNYL-RAW-Alexa532 peptide, fluorescence polarization. 97,000 tested, 0.15% active. P54760. inhibition, % at 7 µM;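 active means inhibition above the screen-wide mean inhibition plus 3 SD, cut at about 15% in these data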;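 further: 0% = DMSO wells and 100% = excess unlabeled TNYL-RAW peptide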
CYP2C9 inh = blocks human cytochrome P450 2C9 | AID 777 | inhibition, % at 5 µM | CYP2C9 Supersomes, luciferin-H conversion, luminescence | 96,000 tested, 20% active;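 active means blocking of liver enzyme CYP2C9 beyond about 50% at 5 µM, limit read from the data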
CYP2C19 activ = cytochrome P450 2C19 (human) activation | recombinant CYP2C19, luciferin-H EGE luminescence; active compounds read high; 0 = fully inhibited enzyme, 1 = untreated enzyme | activation factor at 5 µM | 96,000 tested, under 10 active | AID 1025;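 active means activation factor of at least 2 at 5 µM in the primary screen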;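 further: 0 = wells with 2.5 mM tranylcypromine and 1 = vehicle-only wells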
Starred values were filed as active, the others as inactive; · = no result given.

SMILES	CYP2C9 activ	CYP2C19 inh	EphB4 ephrin blk	CYP2C9 inh	CYP2C19 activ
C=CCn1c(COc2ccc(Cl)cc2)nnc1SCC(=O)N1CC(=O)Nc2ccccc21	2.6*	31	8	-156	0.7
O=C(CSCc1ccccc1)Nc1ccc(Cl)cn1	0.3	64*	4	70*	0.4
O=C(O)Cc1csc2ccccc12	1	-9	·	0	1.1
COc1ccc(-c2nnc(SC(C)C(=O)Nc3ccc4c(c3)OCCO4)o2)cc1 (stereo not given)	0.8	33	-1	18	0.7
CC(C)(C)Cc1nc2ccccc2n1CCc1ccccc1	0.8	85*	-5	20	0.2
Cc1scc(C(=O)NCc2ccco2)c1-c1ccccc1	0.5	61*	·	46	0.4
CC(C)NC(=O)NC(=O)COc1ncnc2sccc12	1	-17	·	0	1.2
Cc1cc(C)c2c(CC(=O)Nc3ccc(Cl)cn3)coc2c1	1.1	13	-2	-12	0.9
O=C(CCS(=O)(=O)c1ccc(Br)s1)NCc1cccs1	0.9	39	1	8	0.6
O=C1CCC(=O)N1c1nc2n(n1)C(c1ccccc1)C=C(c1ccc(Br)cc1)N2 (stereo not given)	0.4	49	0	61*	0.5
C=CCc1cc(Cl)ccc1OCCN(C)C	1	14	-3	-1	0.9
CCN1CCN(c2ncc(C(=O)Nc3cc(Cl)ccc3OC)c3ccccc23)CC1	1.7	15	·	-66	0.8
COc1ccccc1N(C)S(=O)(=O)c1ccc(C(=O)OCC(=O)NCc2ccco2)cc1	0.1	35	12	88*	0.7
Cc1ccc2c(c1)N(C(=O)c1ccco1)C(C)(C)c1ssc(=S)c1-2	0.5	33	-2	54*	0.7
COc1cccc(NC(=O)CNC(=O)c2cccs2)c1	0.7	47	-4	28	0.5
O=C1CSC(c2cccnc2)N1c1ccc(F)cc1 (stereo not given)	0.9	2	-2	14	1
O=S(=O)(c1cccc2cccnc12)N1CCN(Cc2ccc3c(c2)OCO3)CC1	2.5*	46	-10	-150	0.5
CCOC(=O)NC(NCC(O)c1ccccc1)(C(F)(F)F)C(F)(F)F (stereo not given)	0.7	65*	-7	31	0.3
Cc1cc(=O)oc(C)c1C(=O)N1CCN(Cc2ccc3c(c2)OCO3)CC1	0.9	0	2	5	1
O=C(Cn1cc(C(=O)c2cccs2)c2ccccc21)NCc1ccc2c(c1)OCO2	0.3	64*	4	73*	0.4
O=C(COc1ccccc1)Nc1ccc(Cl)c(-c2nc3ncccc3o2)c1	·	·	2	·	·
CC(C)=CCC(C)(C)C1OCCN1C(=O)Nc1ccccc1 (stereo not given)	0.2	100*	-1	80*	0
Cc1ccc(C(=O)CCNc2ccc(F)c(Cl)c2)o1	0.9	66*	·	12	0.3
CCOc1cc(C2CC(=O)c3c(ccc4ccccc34)N2)ccc1O (stereo not given)	0.3	24	7	65*	0.8
CCOc1ccc(NC(=S)NC(=O)/C=C/c2ccc(OC)c(OC)c2)c([N+](=O)[O-])c1	0.9	12	3	6	0.9
SMILES	CYP2C9 activ	CYP2C19 inh	EphB4 ephrin blk	CYP2C9 inh	CYP2C19 activ
CCN(CC)c1ccc(CN(C(=O)c2cc(OC)c(OC)c(OC)c2)C2CCS(=O)(=O)C2)cc1 (stereo not given)	0.7	34	-3	26	0.7
Cc1c(C#N)c2ccccc2n1CCOc1ccccc1F	0.5	40	8	51*	0.6
CN(C)CCCNCCCNC(=O)/C=N/O	0.8	-10	-4	16	1.1
O=C(OC(C(=O)NC1CCCCC1)c1ccccn1)c1cccs1 (stereo not given)	0.9	19	1	6	0.8
CC1(C)CC(=O)C=C(Nc2ccc3c(c2)OCCO3)C1	1	-7	2	-3	1.1
CC(C)N(CCNC(=O)c1cn(C)c2ccc(S(=O)(=O)N(C)C)cc2c1=O)Cc1ccccc1	0.5	11	1	51*	0.9
Cc1ccc(S(=O)(=O)N(C)CCCC(=O)N2CCOCC2)cc1	1.1	16	-6	-8	0.8
COc1ccc(NC2c3ccccc3C(=O)N2Cc2ccco2)cc1OC (stereo not given)	0.7	64*	·	33	0.4
COc1cccc(C2C3(C#N)C(N)=NC(OC)(OC)C23C#N)c1 (stereo not given)	1.1	27	2	-5	0.7
Cc1ccc(C(=O)Nc2ncc3c(n2)CC(c2ccco2)CC3=O)cc1 (stereo not given)	0.9	13	-6	7	0.9

High-throughput results (PubChem BioAssay)
